What all share (assay): NCI-60 one-dose screen, 48 h (100 = growth as untreated, 0 = no growth, -100 = all killed)
Settings in all cases: 10 µM unless noted

The subject of assay [1] is NCI-H23 lung.
The test system of assay [2] is NCI-H226 lung.
In assay [3] the test system is NCI-H322M lung.
In assay [4] the test system is HOP-62 NSCLC.
For assay [5], the system named is NCI-H460 lung.
For assay [6], the system named is HOP-92 NSCLC.
For assay [7], the system named is NCI-H522 lung.
The test system of assay [8] is A549/ATCC NSCLC.
In assay [9] the test system is 786-0 renal.
The test system of assay [10] is COLO 205 colon.
Assay [11] deals with DU-145 prostate.
The subject of assay [12] is K-562 leukemia.
Assay [13] relates to MALME-3M melanoma.
For assay [14], the system named is MDA-MB-231 breast.
Assay [15] concerns RXF 393 renal.
In assay [16] the test system is SF-268 CNS.
The test system of assay [17] is SF-295 CNS.
The subject of assay [18] is SF-539 CNS.
The test system of assay [19] is UACC-257 melanoma.
The subject of assay [20] is M14 melanoma.

“And” between values parts separate entries of the source, which are not always exact repeats. Equal entries are not always repeated. Compounds without any hit were thinned out: in the full panel of roughly 83,000, 20% have a hit.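 A percent growth of 40 corresponds to 60% growth inhibition; 0 means no net growth; -100 means all cells died. Active threshold: below 10.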 The source made the active and inactive calls.

As for `C/C=C/CC(C)C(O)[C@H](NC(=O)[C@@H]1CCCN1C(=O)[C@](C)(CC)NC(=O)CCCCCCCCC)C(=O)N[C@@](C)(CC)C(=O)N[C@@H](CCC(N)=O)C(=O)N[C@H](CCC(N)=O)C(=O)NC(C)(C)C(=O)NC(C)(C)C(=O)N[C@@H](CCC(N)=O)C(=O)N[C@H](CC(C)C)C(=O)N[C@H](CO)CC(C)C` (stereo not given in full), the growth in assay [1] was 68.4% (inactive) and -71.3% (active); in assay [2], 49% (inactive) and -24.9% (active); in assay [3], 69.8% (inactive) and -15.9% (active); in assay [4], 56.3% (inactive) and -78.5% (active); in assay [5], 63.6% (inactive) and -72.2% (active); in assay [6] it was 75.3% (inactive) and -53.5% (active). Besides, the growth was 14.7% (inactive) and -74.4% (active) in assay [7]; 76% (inactive) and 9.75% (active) in assay [8]; 47.7% (inactive) and -80.3% (active) in [9]; 48.7% (inactive) and -50.7% (active) in [10]; -21.7% (active) and -48.7% (active) in assay [11]; 14.5% (inactive) and 10.4% (inactive) in assay [12]. Further, the growth in assay [13] is 29.9% (inactive) and -95.9% (active); in assay [14], 63.4% (inactive) and -96% (active); in assay [15] it was 0.95% (active) and -63% (active); in [16], 20.8% (inactive) and -63.8% (active); in assay [17] it was 11.3% (inactive) and -81.6% (active); in assay [18], 39.5% (inactive) and -100% (active). In addition, the growth in assay [19] is 21.1% (inactive) and -71.1% (active); in assay [20], 54.7% (inactive) and -71.4% (active).

Take `CN1CCN(c2ccc(Nc3nc(NCCCNS(=O)(=O)c4cccc(F)c4)c4sccc4n3)cc2)CC1`: the growth is 84% (inactive) in assay [1]; 112% (inactive) in assay [2]; 68% (inactive) in assay [3]; 96.6% (inactive) in assay [4]; 19.9% (inactive) in assay [5]; 58.7% (inactive) in [6]. For the same compound, the growth was -1.42% (active) in assay [7]; 44.8% (inactive) in [8]; -24.1% (active) in assay [9]; 27.1% (inactive) in assay [10]; 43.4% (inactive) in assay [11]; 12.5% (inactive) in [12]. Further, the growth in assay [13] was -83.6% (active); in [14], 36.1% (inactive); in assay [15] it was -71.4% (active); in assay [16] it was 44.2% (inactive); in assay [17], 6.24% (active); in assay [18], -80.4% (active). Moreover, the growth in assay [19] was -64% (active); in assay [20] it was -62.2% (active).

In the case of `CN1CCN(Cc2ccc(NC(=O)c3cncc(C#Cc4cnc5ccc(OC6CCOCC6)nn45)c3)cc2C(F)(F)F)CC1`, the growth in assay [1] was -58.7% (active); in assay [2], -58.4% (active); in [3] it was -44.7% (active); in assay [4], -77.4% (active); in [5] it was -77.9% (active); in assay [6], -31.8% (active). Also, the growth in [7] is -75.5% (active); in [8] it was -77.3% (active); in assay [9], -89.1% (active); in assay [10] it was -82.8% (active); in assay [11], -89.5% (active); in [12], -0.118% (active). Also, the growth in [13] is -87.5% (active); in assay [14] it was -59.9% (active); in assay [15], -80.9% (active); in assay [16], -58.4% (active); in [17], -97% (active); in [18], -92.8% (active). Besides, the values for the growth in assay [19] and in assay [20] were -72.3% (active) and -91.2% (active), respectively.

In the case of `Cn1cc(-c2nn3cc(-c4ccncc4)nc3s2)c2cc(F)ccc21`, the growth was 82% (inactive) in assay [1]; 83.5% (inactive) in assay [2]; 87.9% (inactive) in assay [3]; 79.6% (inactive) in assay [4]; 65.8% (inactive) in assay [5]; 49.2% (inactive) in assay [6]. Further, the growth in assay [7] is 86.9% (inactive); in assay [8], 94.9% (inactive); in assay [9] it was 89.6% (inactive); in assay [10], 55% (inactive); in assay [11], 90.8% (inactive); in assay [12] it was 19.7% (inactive). Besides, the growth is 65.5% (inactive) in [13]; 63.3% (inactive) in assay [14]; 88% (inactive) in assay [15]; 94.8% (inactive) in [16]; 96.7% (inactive) in [17]; 87% (inactive) in assay [18]. For the same compound, the results for the growth in assay [19] and in assay [20] were 111% (inactive) and 93.4% (inactive), respectively.

Regarding `O=C(/C=C/c1ccc(F)cc1)Nc1cccc2cccnc12`, the growth is 91.6% (inactive) in assay [1]; 97.8% (inactive) in assay [2]; 101% (inactive) in assay [3]; 98.5% (inactive) in [4]; 89.4% (inactive) in assay [5]; 108% (inactive) in assay [6]. In addition, the growth in assay [7] is 97.5% (inactive); in assay [8], 107% (inactive); in assay [9] it was 108% (inactive); in [10], 114% (inactive); in [11] it was 107% (inactive); in assay [12], 101% (inactive). The growth in assay [13] was 100% (inactive); in [14], 100% (inactive); in [15], 110% (inactive); in assay [16], 104% (inactive); in assay [17] it was 111% (inactive); in assay [18], 102% (inactive). Besides, the growth is 114% (inactive) in [19] and 98.5% (inactive) in [20].

In the case of `CCOC(=O)C(=O)Nc1ccc2c(ccn2C(=O)c2cccc(F)c2)c1`, the growth in [1] is 95.8% (inactive); in assay [2], 97.2% (inactive); in [3] it was 93.8% (inactive); in assay [4], 95.9% (inactive); in [5] it was 100% (inactive); in assay [6], 78.9% (inactive). Further, the growth is 96.1% (inactive) in assay [7]; 102% (inactive) in assay [8]; 97.6% (inactive) in assay [9]; 108% (inactive) in assay [10]; 67.7% (inactive) in assay [11]; 101% (inactive) in [12]. Also, the growth in assay [13] was 102% (inactive); in [14], 107% (inactive); in assay [15] it was 104% (inactive); in assay [16], 99% (inactive); in assay [17], 92% (inactive); in assay [18], 91.5% (inactive). In addition, the growth in [19] is 99.1% (inactive); in assay [20], 95.3% (inactive).

Take `COc1ccc(-c2cc(-c3ccc(N(C)C)cc3)n3c(n2)nc2ccccc23)cc1`: the growth was 68% (inactive) in assay [1]; 60.8% (inactive) in [2]; 82.2% (inactive) in [3]; 77.9% (inactive) in assay [4]; 53.3% (inactive) in assay [5]; -5.95% (active) in [6]. In addition, the growth in assay [7] is 17.7% (inactive); in [8], 38.6% (inactive); in assay [9] it was 42.8% (inactive); in assay [10], 59.4% (inactive); in assay [11] it was 73.3% (inactive); in [12], 20.8% (inactive). In addition, the growth in assay [13] was 118% (inactive); in assay [14], 75.2% (inactive); in [15] it was 86.5% (inactive); in assay [16], 76.9% (inactive); in [17], 48.6% (inactive); in assay [18], 82.6% (inactive). Also, the results for the growth in [19] and in assay [20] were 58% (inactive) and 29.1% (inactive), respectively.
